Screens (PubChem)
Shown are actives, neighbours in structure and some others; about 13% of the full set was active somewhere.
USP30 block: human USP30 deubiquitinase inhibition; Q70CQ3; purified USP30, Ub-rhodamine cleavage fluorescence; inhibition, % at 25 µM; 5.3% of 47,000 active; AID 1645860
USP8 inh: inhibitors of human USP8 deubiquitinase; 4.2% of 47,000 active; inhibition, % at 20 µM; AID 1645853; P40818; purified USP8, Ub-rhodamine cleavage fluorescence, 30 min
UCHL1 inh: blocks human UCHL1 ubiquitin-rhodamine cleavage. P09936. purified UCHL1, Ub-rhodamine cleavage fluorescence. inhibition, % at 20 µM. 0.2% of 47,000 active
USP17 inh: blocks human USP17 ubiquitin-rhodamine cleavage | purified USP17, Ub-rhodamine cleavage fluorescence, 3 h | inhibition, % at 50 µM | 6.5% of 47,000 active
USP7 block: inhibitors of human USP7 deubiquitinase. Q93009. purified USP7, Ub-rhodamine cleavage fluorescence. inhibition, % at 20 µM. 0.3% of 47,000 active
Target sequence (Q93009 whole entry, looked up): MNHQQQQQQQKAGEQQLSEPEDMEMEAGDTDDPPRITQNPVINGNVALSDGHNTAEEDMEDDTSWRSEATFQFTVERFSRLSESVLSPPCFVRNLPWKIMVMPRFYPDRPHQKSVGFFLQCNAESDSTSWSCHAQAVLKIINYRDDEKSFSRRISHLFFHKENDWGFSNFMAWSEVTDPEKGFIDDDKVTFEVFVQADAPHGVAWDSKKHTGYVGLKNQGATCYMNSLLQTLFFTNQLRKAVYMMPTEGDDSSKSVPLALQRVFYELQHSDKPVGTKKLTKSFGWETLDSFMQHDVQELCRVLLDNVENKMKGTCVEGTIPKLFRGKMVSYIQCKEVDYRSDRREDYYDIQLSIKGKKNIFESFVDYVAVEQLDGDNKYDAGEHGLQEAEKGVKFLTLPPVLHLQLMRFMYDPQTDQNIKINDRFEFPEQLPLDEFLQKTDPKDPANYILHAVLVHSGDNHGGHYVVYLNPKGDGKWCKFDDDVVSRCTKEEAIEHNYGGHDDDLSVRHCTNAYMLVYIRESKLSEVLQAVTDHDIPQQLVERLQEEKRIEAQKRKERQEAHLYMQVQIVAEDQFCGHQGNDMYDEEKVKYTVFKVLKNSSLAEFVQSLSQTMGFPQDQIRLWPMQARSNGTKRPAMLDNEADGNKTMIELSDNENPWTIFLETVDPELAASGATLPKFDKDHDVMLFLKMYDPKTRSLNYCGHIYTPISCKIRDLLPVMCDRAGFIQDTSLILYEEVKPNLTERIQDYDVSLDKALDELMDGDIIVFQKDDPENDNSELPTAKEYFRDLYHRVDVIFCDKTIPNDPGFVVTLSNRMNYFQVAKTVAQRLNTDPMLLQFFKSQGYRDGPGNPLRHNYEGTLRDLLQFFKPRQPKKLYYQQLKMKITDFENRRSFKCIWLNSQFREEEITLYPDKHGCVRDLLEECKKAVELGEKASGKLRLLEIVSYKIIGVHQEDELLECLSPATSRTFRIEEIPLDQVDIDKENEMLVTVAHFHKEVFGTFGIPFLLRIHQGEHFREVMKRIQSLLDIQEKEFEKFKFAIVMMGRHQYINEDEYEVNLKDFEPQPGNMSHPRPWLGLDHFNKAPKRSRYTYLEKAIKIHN
USP10 block: blocks human USP10 ubiquitin-rhodamine cleavage | purified USP10, Ub-rhodamine fluorescence, 60 min | inhibition, % at 20 µM | 1.1% of 47,000 active
Of the large screens only hits and unclear results are named; the others gave an inactive call. No stated cut-off is given here; in the data, active means inhibition above about 30%; inactive means the rest.

Cc1cc(=O)[nH]c2cc(-c3ccccc3)nn12	USP30 block 38.5
COc1ccc(C(CNC(=O)COc2cccc(Cl)c2)N2CCCC2)cc1 (configuration not stated)	none
Cc1cccc(NC(=O)COc2coc(CN3CCc4ccccc4C3)cc2=O)c1	USP8 inh 34.5
COc1ccc2[nH]c3c(c2c1)CCN1C(=O)N(c2ccccc2C(=O)NCc2ccccc2)C(=O)[C@]31C	USP17 inh 61
O=C(c1cc(-c2ccc(Cl)cc2)n[nH]1)N1CCN(c2ccccn2)CC1	USP30 block 43, USP8 inh 66, USP17 inh 45
Cc1ccc(NC(=O)CSc2nc3ncc(Br)cc3[nH]2)cc1C	USP17 inh 59.9 (no result: USP30 block)
CC1(C(=O)NC2CCCC2)Cn2c(nc3ccccc32)C(=O)N1CCc1ccccc1 (configuration not stated)	USP30 block 35.5
O=C(CN(Cc1ccccc1)S(=O)(=O)c1ccc(Cl)cc1)NCc1ccco1	none
FC(F)(F)c1ccc(N2CCN(Cc3c[nH]c4ccccc34)CC2)nc1	none
COc1ccc(NS(=O)(=O)c2cc(NC(=O)COc3ccccc3)ccc2N2CCCCC2)cc1	none
O=S1(=O)NC(=NCCc2ccc(Cl)cc2Cl)c2ccccc21	USP17 inh 58
O=S(=O)(c1ccccc1)N1CCC2(CC1)NCCN=C2NCc1cc(F)cc(F)c1	USP30 block 33
COc1ccc(NC(C)=O)cc1S(=O)(=O)N(C)C(c1ccccc1)c1ccccc1	none
COc1ccc(CCNC(=O)CCn2c(=O)c3ccccc3n(Cc3ccc(F)cc3)c2=O)cc1OC	USP30 block 42.9, USP17 inh 45.7
CC(OC(=O)c1ccc2ncsc2c1)C(=O)Nc1ccccc1F (configuration not stated)	none
COCCNC(=O)c1ccccc1N1C(=O)[C@@H]2Cc3c([nH]c4ccccc34)C(c3ccc(C)cc3)N2C1=O (some centres not stated)	none
O=C(CN(c1ccccc1)S(=O)(=O)c1ccccc1)Oc1cc(Cl)ccc1Cl	USP30 block 34, USP8 inh 30
COc1ccc(-c2ccnc3[nH]c(=O)[nH]c(=O)c23)cc1	none
Cc1ccc(-c2cc(C(=O)Nc3cc(C)ccc3C)[nH]n2)c(O)c1	USP17 inh 34
Cc1c(C(=O)Nc2ccc(F)cc2)nnn1-c1cccc(F)c1	USP30 block 36.7
Cc1cc2nc(C(C)NC(=O)c3cc(C4CC4)nn3C)cc(=O)n2[nH]1 (configuration not stated)	USP30 block 36
COc1ccc(CCNC(=O)C23CC4CC(CC(C4)C2)C3)cc1OC	none
O=C(Cc1ccc(Cl)cc1)Nc1ccc2nn(-c3ccc(F)cc3)nc2c1	USP17 inh 45 (no result: USP30 block)
O=C(Cc1cccc(F)c1)NCC(=O)Nc1nc2ccccc2[nH]1	none
COc1ccc(CCN2CCc3nc4ccncc4cc3C2)cc1OC	none
COc1cccc(NC2=NS(=O)(=O)C(c3ccc(F)cc3)=C2C)c1	USP30 block 33
Cc1cc2c(cc1S(=O)(=O)NCC1CCN(Cc3ccccc3F)CC1)OCC(=O)N2	none
CC1(C)CC(NC(=O)c2nc(-c3ccc(F)cc3)no2)CC(C)(C)N1	USP30 block 33.9
COC(=O)c1cc2c(ccn2-c2ccc(F)cc2)n1CC(=O)NC1CCCCC1	USP8 inh 34
CC1CCN(S(=O)(=O)c2cn(CC(=O)Nc3ccc(F)cc3Cl)c(=O)c3ccccc23)CC1	none
CC(=O)N1[C@@H](CNS(=O)(=O)c2ccc(F)cc2)C[C@@]2(C)[C@@H](O)CCCC[C@@H]12	none
Cc1c(-c2noc(-c3ccncc3)n2)nnn1-c1ccc(F)cc1	none
Cc1cc2nc(C3CCN(C(=O)C4CCCCO4)CC3)cc(=O)n2[nH]1 (configuration not stated)	none
Cc1ccc(Nc2nc(C(=O)NCc3ccccc3)cc3occc23)cc1	USP17 inh 32
Cc1ccc(NC(=O)c2ccc3c(=O)n4c(nc3c2)CCCCC4)cc1S(=O)(=O)N1CCOCC1	USP17 inh 36 (no result: USP30 block)
Cc1cc(NCC2CC2)n2nc(Nc3cc(Cl)ccc3C)nc2n1	USP30 block 31, USP17 inh 71
O=C(Nc1ccccc1)c1cn2c3c(cccc3c1=O)CC2	USP17 inh 69
Cn1c(CCNC(=O)c2ccco2)nc2cc([N+](=O)[O-])ccc21	none
Oc1cc(OCCN2CCOCC2)ccc1-c1[nH]ncc1-c1ccc(Cl)cc1	USP8 inh 83.8
Cc1ccc2[nH]c(=O)c(-c3noc(-c4ccc([N+](=O)[O-])cc4)n3)cc2c1	USP30 block 42, USP17 inh 48
CC(C)(C)c1ccc(C(=O)NCC(c2ccco2)N2CCOCC2)cc1 (configuration not stated)	none
CCOC(=O)CSc1cc(CS(=O)c2ccc(Cl)cc2)nc(-c2ccccc2)n1 (configuration not stated)	USP30 block 41
COc1ccc2c(c1)CCc1c-2n[nH]c1C(=O)Nc1cc(C)on1	USP30 block 55, USP17 inh 33
Cc1ccc(C)c(NC(=O)COc2coc(CN3CCc4ccccc4C3)cc2=O)c1	none
CC1CCN(c2ccc3nnc(CCC(=O)NCCN4CCCC4)n3n2)CC1	none
CCOc1ccc(S(=O)(=O)N(CC(=O)NCc2ccccc2C)c2ccccc2)cc1	USP17 inh 45
CCCc1cc(=O)n2[nH]c(-c3ccccc3)cc2n1	none
CN(C)[C@@H]1[C@@H](O)[C@H](Oc2cccc(F)c2)C[C@H]1NC(=O)c1cnn(C)c1	none
COc1cc(/C=C(/C(=O)OCC(N)=O)c2ccc(-c3ccccc3)cc2)cc(OC)c1OC	none
CC(C)c1noc(CN2CCC(C3CCCCCN3C(=O)C3CC3)CC2)n1 (configuration not stated)	none
N#Cc1ccc(NC(=O)Nc2cccn(Cc3ccccc3Br)c2=O)cc1	USP30 block 30, USP8 inh 90, USP17 inh 81, USP10 block 51
CN(C)c1ncnc2c1ncn2[C@@H]1CC[C@@H](NC(=O)Cc2ccccc2)[C@H](O)[C@H]1O	none
O=C(C1CCCN(S(=O)(=O)N2CCOCC2)C1)N1CCN(c2ccccn2)CC1 (configuration not stated)	none
O=C(Nc1ccc(N2CCN(C3CCCCC3)C2=O)nc1)c1ccc2c(c1)OCO2	none
c1ccc(-c2cc(N3CCC4(CC3)OCCO4)nc(-c3ccncc3)n2)cc1	none (no result: USP17 inh)
